# “And” between values parts separate entries of the source, which are not always exact repeats. Equal values may be shown once. Read-outs that look alike come from different tables or passages of the source.
# Assays:
# [1] = tested on: PIK3CD; conditions: concentration: 1 μM, replicates: in singlicate, n = 1
# [2] = tested on: PIK3CG; conditions: concentration: 1 μM, replicates: in singlicate, n = 1
# [3] = tested on: T1, PIK4CB; conditions: concentration: 1 μM, replicates: in singlicate, n = 1
# T1 construct: gene PI4KB
# [4] = tested on: PIKFYVE; conditions: concentration: 1 μM, replicates: in singlicate, n = 1
# [5] = tested on: PIM1; conditions: concentration: 1 μM, replicates: in singlicate, n = 1
# [6] = tested on: PIM2; conditions: concentration: 1 μM, replicates: in singlicate, n = 1
# [7] = tested on: PIM3; conditions: concentration: 1 μM, replicates: in singlicate; n = 1
# [8] = tested on: PIP5K1A; conditions: concentration: 1 μM, replicates: in singlicate; n = 1
# [9] = tested on: PIP5K1C; conditions: concentration: 1 μM, replicates: in singlicate, n = 1
# [10] = tested on: PIP5K2B; conditions: concentration: 1 μM, replicates: in singlicate; n = 1
# [11] = tested on: T2, PIP5K2C; conditions: concentration: 1 μM, replicates: in singlicate, n = 1
# T2 construct: gene PIP4K2C
# [12] = tested on: T3, PKAC-alpha; conditions: concentration: 1 μM, replicates: in singlicate, n = 1
# T3 construct: gene PRKACA
# [13] = tested on: T4, PKAC-beta; conditions: concentration: 1 μM, replicates: in singlicate, n = 1
# T4 construct: gene PRKACB
# [14] = tested on: PKMYT1; conditions: concentration: 1 μM, replicates: in singlicate; n = 1
# [15] = tested on: PKN1; conditions: concentration: 1 μM, replicates: in singlicate, n = 1
# [16] = tested on: PKN2; conditions: concentration: 1 μM, replicates: in singlicate, n = 1
# [17] = tested on: PLK1; conditions: concentration: 1 μM, replicates: in singlicate, n = 1
# [18] = tested on: PLK2; conditions: concentration: 1 μM, replicates: in singlicate, n = 1
# [19] = tested on: PLK3; conditions: concentration: 1 μM, replicates: in singlicate, n = 1
# [20] = tested on: PLK4; conditions: concentration: 1 μM, replicates: in singlicate, n = 1
# 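Further: KINOMEscan kinase panel screen.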
compound,measurement,setting,value
O=C(Nc1ccccc1)Nc1ccc(Oc2ccc3nccn3n2)cc1,%Inh,[1],0%
same,%Inh,[2],0%
same,%Inh,[3],0%
same,%Inh,[4],5%
same,%Inh,[5],0%
same,%Inh,[6],6%
same,%Inh,[7],0%
same,%Inh,[8],4%
same,%Inh,[9],25%
same,%Inh,[10],7%
same,%Inh,[11],25%
same,%Inh,[12],0%
same,%Inh,[13],55%
same,%Inh,[14],8%
same,%Inh,[15],6%
same,%Inh,[16],4%
same,%Inh,[17],3%
same,%Inh,[18],0%
same,%Inh,[19],15%
same,%Inh,[20],0%
COc1cc2c(Nc3cccc(NC(=O)c4ccccc4)c3)ncnc2cc1OCCCN1CCOCC1 [GSK223810],%Inh,[1],0%
same,%Inh,[2],0%
same,%Inh,[3],0%
same,%Inh,[4],0%
same,%Inh,[5],0%
same,%Inh,[6],0%
same,%Inh,[7],5%
same,%Inh,[8],0%
same,%Inh,[9],26%
same,%Inh,[10],2%
same,%Inh,[11],0%
same,%Inh,[12],100%
same,%Inh,[13],0%
same,%Inh,[14],7%
same,%Inh,[15],8%
same,%Inh,[16],0%
same,%Inh,[17],0%
same,%Inh,[18],3%
same,%Inh,[19],0%
same,%Inh,[20],17%
CS(=O)(=O)CCNCc1ccc(-c2ccc3ncnc(Nc4ccc(OCc5ccccc5)c(Cl)c4)c3c2)o1.Cl [GW574783],%Inh,[1],0%
same,%Inh,[2],0%
same,%Inh,[3],8%
same,%Inh,[4],23%
same,%Inh,[5],0%
same,%Inh,[6],5%
same,%Inh,[7],0%
same,%Inh,[8],32%
same,%Inh,[9],62%
same,%Inh,[10],0%
same,%Inh,[11],29%
same,%Inh,[12],4%
same,%Inh,[13],16%
same,%Inh,[14],0%
same,%Inh,[15],12%
same,%Inh,[16],8%
same,%Inh,[17],6%
same,%Inh,[18],0%
same,%Inh,[19],0%
same,%Inh,[20],0%
CNc1nccc(-c2c(-c3ccc(F)cc3)ncn2C2CCN(C)CC2)n1 [SB-222903],%Inh,[1],0%
same,%Inh,[2],0%
same,%Inh,[3],0%
same,%Inh,[4],9%
same,%Inh,[5],1%
same,%Inh,[6],0%
same,%Inh,[7],0%
same,%Inh,[8],36%
same,%Inh,[9],0%
same,%Inh,[10],0%
same,%Inh,[11],90%
same,%Inh,[12],1%
same,%Inh,[13],17%
same,%Inh,[14],0%
same,%Inh,[15],0%
same,%Inh,[16],0%
same,%Inh,[17],0%
same,%Inh,[18],0%
same,%Inh,[19],4%
same,%Inh,[20],0%
Cl.O=S(=O)(c1cccc(F)c1)c1ccc(Nc2ncnc3cc(Br)sc23)cc1Cl [GSK306886],%Inh,[1],21%
same,%Inh,[2],5%
same,%Inh,[3],6%
same,%Inh,[4],0%
same,%Inh,[5],14%
same,%Inh,[6],0%
same,%Inh,[7],0%
same,%Inh,[8],9%
same,%Inh,[9],70%
same,%Inh,[10],3%
same,%Inh,[11],60%
same,%Inh,[12],0%
same,%Inh,[13],0%
same,%Inh,[14],26%
same,%Inh,[15],19%
same,%Inh,[16],0%
same,%Inh,[17],0%
same,%Inh,[18],0%
same,%Inh,[19],0%
same,%Inh,[20],26%
Clc1cccc(-c2nc(Nc3ccncc3)c3ccccc3n2)c1 [GW873004],%Inh,[1],0%
same,%Inh,[2],0%
same,%Inh,[3],0%
same,%Inh,[4],61%
same,%Inh,[5],4%
same,%Inh,[6],11%
same,%Inh,[7],0%
same,%Inh,[8],22%
same,%Inh,[9],33%
same,%Inh,[10],0%
same,%Inh,[11],49%
same,%Inh,[12],2%
same,%Inh,[13],60%
same,%Inh,[14],0%
same,%Inh,[15],0%
same,%Inh,[16],20%
same,%Inh,[17],17%
same,%Inh,[18],0%
same,%Inh,[19],0%
same,%Inh,[20],0%
COc1ccc(-c2nc3n(c2-c2ccncc2)CCC3)cc1 [SKF-104493],%Inh,[1]; 1 µM,5% and 25%
same,%Inh,[2]; 1 µM,11% and 1%
same,%Inh,[3]; 1 µM,0% and 10%
same,%Inh,[4]; 1 µM,11% and 0%
same,%Inh,[5]; 1 µM,0% and 50%
same,%Inh,[6]; 1 µM,2% and 0%
same,%Inh,[7],0%
same,%Inh,[8],27%
same,%Inh,[9]; 1 µM,25% and 5%
same,%Inh,[10],0%
same,%Inh,[11]; 1 µM,0% and 9%
same,%Inh,[12]; 1 µM,5% and 0%
same,%Inh,[13]; 1 µM,7% and 0%
same,%Inh,[14],0%
same,%Inh,[15]; 1 µM,7% and 0%
same,%Inh,[16]; 1 µM,23% and 0%
same,%Inh,[17]; 1 µM,22% and 0%
same,%Inh,[18]; 1 µM,11% and 0%
same,%Inh,[19]; 1 µM,1% and 0%
same,%Inh,[20]; 1 µM,0% and 15%
Cl.Cn1ccc(-c2cccc(Nc3ccnc4cc(-c5nccs5)ccc34)c2)n1 [GW525701],%Inh,[1],0%
same,%Inh,[2],0%
same,%Inh,[3],0%
same,%Inh,[4],30%
same,%Inh,[5],12%
same,%Inh,[6],0%
same,%Inh,[7],0%
same,%Inh,[8],48%
same,%Inh,[9],36%
same,%Inh,[10],14%
same,%Inh,[11],50%
same,%Inh,[12],0%
same,%Inh,[13],0%
same,%Inh,[14],0%
same,%Inh,[15],0%
same,%Inh,[16],0%
same,%Inh,[17],0%
same,%Inh,[18],0%
same,%Inh,[19],0%
same,%Inh,[20],5%
N#Cc1ccc(Oc2ccc(Nc3ncnc4cc[nH]c34)cc2Cl)cc1,%Inh,[1],36%
same,%Inh,[2],0%
same,%Inh,[3],0%
same,%Inh,[4],7%
same,%Inh,[5],20%
same,%Inh,[6],6%
same,%Inh,[7],29%
same,%Inh,[8],0%
same,%Inh,[9],0%
same,%Inh,[10],11%
same,%Inh,[11],0%
same,%Inh,[12],8%
same,%Inh,[13],0%
same,%Inh,[14],19%
same,%Inh,[15],0%
same,%Inh,[16],0%
same,%Inh,[17],4%
same,%Inh,[18],5%
same,%Inh,[19],11%
same,%Inh,[20],21%
COc1ccc(Nc2nccc(N3CCC(NC(=O)Nc4ccc5c(c4)OCO5)C3)n2)cc1 (stereo not drawn) [GSK1379745],%Inh,[1],5%
same,%Inh,[2],0%
same,%Inh,[3],14%
same,%Inh,[4],14%
same,%Inh,[5],9%
same,%Inh,[6],0%
same,%Inh,[7],0%
same,%Inh,[8],11%
same,%Inh,[9],51%
same,%Inh,[10],40%
same,%Inh,[11],44%
same,%Inh,[12],5%
same,%Inh,[13],5%
same,%Inh,[14],0%
same,%Inh,[15],38%
same,%Inh,[16],0%
same,%Inh,[17],8%
same,%Inh,[18],0%
same,%Inh,[19],0%
same,%Inh,[20],0%
Fc1cccc(COc2ccc(Nc3ncnc4nn5ccccc5c34)cc2Cl)c1 [GW689066],%Inh,[1],0%
same,%Inh,[2],0%
same,%Inh,[3],0%
same,%Inh,[4],0%
same,%Inh,[5],0%
same,%Inh,[6],0%
same,%Inh,[7],0%
same,%Inh,[8],40%
same,%Inh,[9],43%
same,%Inh,[10],7%
same,%Inh,[11],32%
same,%Inh,[12],0%
same,%Inh,[13],8%
same,%Inh,[14],0%
same,%Inh,[15],0%
same,%Inh,[16],0%
same,%Inh,[17],0%
same,%Inh,[18],0%
same,%Inh,[19],0%
same,%Inh,[20],0%
CC(C)(C)c1ccc(-n2cnc3c(N)ncnc32)cc1 [SKF-97263],%Inh,[1],28%
same,%Inh,[2],100%
same,%Inh,[3],30%
same,%Inh,[4],0%
same,%Inh,[5],9%
same,%Inh,[6],0%
same,%Inh,[7],0%
same,%Inh,[8],0%
same,%Inh,[9],0%
same,%Inh,[10],2%
same,%Inh,[11],27%
same,%Inh,[12],4%
same,%Inh,[13],2%
same,%Inh,[14],3%
same,%Inh,[15],39%
same,%Inh,[16],11%
same,%Inh,[17],7%
same,%Inh,[18],0%
same,%Inh,[19],0%
same,%Inh,[20],0%
Cc1ccc(C)c(NC(=O)NCCNc2ccnc(Nc3ccc(F)cc3)n2)c1 [GSK1379878],%Inh,[1],0%
same,%Inh,[2],0%
same,%Inh,[3],0%
same,%Inh,[4],0%
same,%Inh,[5],0%
same,%Inh,[6],0%
same,%Inh,[7],0%
same,%Inh,[8],41%
same,%Inh,[9],48%
same,%Inh,[10],15%
same,%Inh,[11],25%
same,%Inh,[12],0%
same,%Inh,[13],0%
same,%Inh,[14],0%
same,%Inh,[15],0%
same,%Inh,[16],0%
same,%Inh,[17],4%
same,%Inh,[18],0%
same,%Inh,[19],0%
same,%Inh,[20],0%
CCCc1ccc(S(=O)(=O)NC2CCN(c3ccnc(Nc4ccc(OC)cc4)n3)C2)cc1 (stereo not drawn) [GSK1379737],%Inh,[1],0%
same,%Inh,[2],0%
same,%Inh,[3],0%
same,%Inh,[4],0%
same,%Inh,[5],0%
same,%Inh,[6],0%
same,%Inh,[7],0%
same,%Inh,[8],52%
same,%Inh,[9],56%
same,%Inh,[10],22%
same,%Inh,[11],66%
same,%Inh,[12],0%
same,%Inh,[13],0%
same,%Inh,[14],0%
same,%Inh,[15],0%
same,%Inh,[16],0%
same,%Inh,[17],1%
same,%Inh,[18],0%
same,%Inh,[19],0%
same,%Inh,[20],0%
CC(=O)Nc1n[nH]c2ncc(-c3ccccc3)cc12 [SB-548492],%Inh,[1],0%
same,%Inh,[2],26%
same,%Inh,[3],44%
same,%Inh,[4],0%
same,%Inh,[5],7%
same,%Inh,[6],0%
same,%Inh,[7],14%
same,%Inh,[8],10%
same,%Inh,[9],0%
same,%Inh,[10],8%
same,%Inh,[11],0%
same,%Inh,[12],0%
same,%Inh,[13],14%
same,%Inh,[14],0%
same,%Inh,[15],0%
same,%Inh,[16],29%
same,%Inh,[17],1%
same,%Inh,[18],27%
same,%Inh,[19],25%
same,%Inh,[20],8%
